In the supplement of paper PMC8047044:
Where “and” joins values, the source holds several entries; their conditions need not be identical. Identical values can stand only once. Counter-ions that a name gives are not always drawn.

test system: Neuro-2a; assay: neurite formation score, plate-normalized to DMSO control mean 5.04 (score (0-8 scale)); higher = more or longer neurites; conditions: 1 µM
Procedure: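 Neuro-2a mouse neuroblastoma cells in PLL-coated 96-well plates were pre-treated for 1 h in DMEM(+) with each kinase inhibitor at 1 µM, then switched to serum-free DMEM(-) with inhibitor to induce neurite outgrowth and fixed about 2-3 h later. Three blinded observers scored neurite formation from 0 (no neurites) to 8 (long neurites on almost all cells).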

Row | Structure (SMILES) | neurite formation score
1 | Cc1ccc(-c2csc3ncnc(SCCC(=O)O)c23)cc1 | 4.02
2 | CNC(=O)c1cc(Oc2ccc(NC(=O)Nc3cc(C(C)(C)C)nn3-c3ccc4ncccc4c3)c(F)c2)ccn1 [DCC-2036 (Rebastinib)] | 1.29
3 | Nc1nc(NCCNc2ncc(-n3ccnc3)c(-c3ccc(Cl)cc3Cl)n2)ccc1[N+](=O)[O-] | 5.29
4 | Cn1cnc2c(F)c(Nc3ccc(Br)cc3Cl)c(C(=O)NOCCO)cc21 [AZD6244 (Selumetinib)] | 4.24
5 | C=CC(=O)Nc1ccc2ncnc(Nc3cccc(Br)c3)c2c1 | 4.24
6 | COc1cc(N2CCC(N)CC2)ccc1Nc1ncc(Cl)c(-c2c[nH]c3ccccc23)n1 | 4.63
7 | COc1cc2nccc(Oc3ccc(NC(=O)NC4CC4)c(Cl)c3)c2cc1C(N)=O [Lenvatinib (E7080)] | 4.57
8 | O=C1NCCc2[nH]c(-c3ccncc3)cc21 | 5.69
9 | O=C1NCCSc2c1sc1ccc(O)cc21 | 3.69
10 | COc1ccccc1-c1cc(Nc2cccc(CS(N)(=O)=O)c2)ncn1 | 4.54
11 | O=C(/C=C/c1ccc(O)c(O)c1)c1ccc(O)cc1O [Butein] | 5.24
12 | C[C@@H]1CCN(C(=O)CC#N)C[C@@H]1N(C)c1ncnc2[nH]ccc12 | 4.02 and 4.69
13 | Cc1ccccc1CN1C2=NCCN2C(=O)C2=C1CCN(Cc1ccccc1)C2 | 4.63
14 | Oc1cccc(-c2nc(N3CCOCC3)c3oc4ncccc4c3n2)c1 [PI-103 Hydrochloride] | 4.69
15 | CN1CCN(c2ccc(C(=O)Nc3n[nH]c4ccc(Cc5cc(F)cc(F)c5)cc34)c(NC3CCOCC3)c2)CC1 [Entrectinib] | 2.54
16 | CCn1c(=O)c(-c2ccc(-c3cncs3)cc2Cl)cc2cnc(Nc3ccc(N4CCN(C)CC4)cc3)nc21 | 4.96
17 | CN1CCN(CCOc2cc(OC3CCOCC3)c3c(Nc4c(Cl)ccc5c4OCO5)ncnc3c2)CC1 [Saracatinib (AZD0530)] | 4.91
18 | Cc1ccc(S(=O)(=O)Nc2nc3ccccc3nc2Nc2ccc3nsnc3c2)cc1 | 4.14
19 | Cc1cc2c(F)c(Oc3ncnn4cc(OC[C@@H](C)OC(=O)[C@H](C)N)c(C)c34)ccc2[nH]1 | 3.57
20 | Cc1ccc2c(Nc3ccc(Cl)cc3)nccc2c1Nc1ncccc1-c1ncnc2nc[nH]c12 [B-Raf inhibitor 1] | 2.47
21 | CC(C)c1cc(CNc2nc(Nc3cc(C4CC4)[nH]n3)cc(N3CCN(C)CC3)n2)on1 | 0.692
22 | O=C(Cc1ccc(-c2ccc(OCCN3CCOCC3)cc2)cn1)NCc1ccccc1 | -0.529
23 | Cc1ccc(C(=O)Nc2ccc(CN3CCN(C)CC3)c(C(F)(F)F)c2)cc1C#Cc1cnc2cccnn12 | 1.24
24 | Oc1cccc(-c2nc(N3CCOCC3)c3oc4ncccc4c3n2)c1 | 5.24
25 | CCCCCCCCCCCCc1ccc(S(=O)(=O)Nc2nncs2)cc1 | 4.24
